High-throughput results: PubChem BioAssay, National Center for Advancing Translational Sciences (NCATS)
PNC inhibitor: perinucleolar compartment assembly inhibition. PC3M PTB-GFP, PNC prevalence imaging, 16 h; hits give low values. activity change (PNC), negative = inhibition, % at 10 µM. 140,000 compounds, 3.1% hits. AID 2417;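 active means readout at or below -70, meaning at least 70% loss of cells showing the perinucleolar compartment, a nuclear body marking cancer cells; inconclusive means readout between -30 and a set limit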;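 further: plate controls were DMSO wells for no effect and camptothecin positive control wells for full effect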
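PC3M cells stably expressing PTB-GFP, 750–1000 cells/well, treated 16 h at 37 °C with compound (23 nl of library stock), in duplicate. After paraformaldehyde fixation and Hoechst stain, imaged at 20x; PNC prevalence scored by image analysis.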
HPGD block: blocks human HPGD enzyme activity; 150,000 compounds, 4.3% hits; purified HPGD, NADH fluorescence kinetic, PGE2 substrate; Potency, µM, for the others: at the highest dose activity change, negative = inhibition, actives largely listed as inhibitors; P15428; further: potency means the concentration at half of the fitted maximal effect
Target sequence (P15428 whole entry, looked up): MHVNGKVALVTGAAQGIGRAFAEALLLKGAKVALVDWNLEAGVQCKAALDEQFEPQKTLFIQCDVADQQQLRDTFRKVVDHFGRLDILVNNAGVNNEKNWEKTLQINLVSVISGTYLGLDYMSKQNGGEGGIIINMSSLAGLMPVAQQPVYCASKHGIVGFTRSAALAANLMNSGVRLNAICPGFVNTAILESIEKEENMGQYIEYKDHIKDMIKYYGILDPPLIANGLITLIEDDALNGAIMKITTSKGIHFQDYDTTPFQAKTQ
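NADH formation kinetics: reaction with 30 uM PGE2 and 1 mM NAD+ (final), 20 nM enzyme, Tris-HCl pH 8 with Tween 20, after 15 min compound preincubation at room temperature. Fluorescence change, last versus first of five reads.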
ALDH1A1 inh: ALDH1A1 (human) enzyme inhibition; Potency, µM (series often up to 75.3 µM), without a hit: at the top dose activity, negative = inhibition, usual class: inhibitors; 220,000 compounds, 7.3% hits; Purified ALDH1A1, NADH fluorescence, propionaldehyde substrate;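 further: potency means the concentration at half of the fitted maximal effect; plate controls were no enzyme wells and a reference inhibitor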
The depositor's hits bear a star; ? = inconclusive; / = no result given; [ ] = another dose, or the depositor's remark. Shown are actives, neighbours in structure and some others; about 11% of the full set was active somewhere. Unless noted, the call rests on the fitted dose curve; in most records, active means well fitted inhibition curve with a large enough effect (not every such curve was filed as active); inconclusive means small, poorly fitted or top-dose-only effect, or another doubt; inactive means no such curve, though single readings can be large or run the other way. Unless noted, on the % scale 0 is the no-effect control and ±100 the full control effect.

SMILES	PNC inhibitor	HPGD block	ALDH1A1 inh
O=C(COC(=O)Cc1ccc(-c2ccccc2)cc1)NCc1ccc(F)cc1	10	-3%	-5%
Cc1ccc(C2=NN(C(=O)CCl)C(c3cccs3)C2)o1 (centres undefined)	0	/	1.3µM*
COc1ccc(CCC(C)NC2C3CC4CC(C3)CC2C4)cc1 (centres undefined)	-108*	-3%	12%
CC(=O)N1CCN(c2nc(N)c(C#N)c(CC#N)c2C#N)CC1	/	/	1%
CN(C)/C=C(/C(=O)c1ccc(Cl)cc1)S(=O)(=O)c1ccc(Cl)cc1	38	-18%	-1%
CCOC(=O)c1c(NC(=O)c2nn(C)cc2[N+](=O)[O-])sc(C)c1C	/	/	11%
Cc1ccc(-n2nnnc2-c2ccco2)cc1	28	-10%	?
CCCCc1nc2c(c3c1C[C@H](C)OC3)CN(C(=O)Nc1ccc(OC)cc1)CC2	/	-3%	1%[13.5 µM]
Cc1ccc(OCc2nnc(NC(=O)c3ccco3)s2)c(C)c1	-107*	-17%	-1%
COC(=O)C1=C(C)NC(=O)NC1c1ccco1 (centres undefined)	/	/	4%
N[C@@H](Cc1cnc[nH]1)C(=O)O	/	-16%	-10%
Cc1ccccc1NC(=O)/C(C#N)=C\c1ccsc1	48	-4%	-3%
O=C(c1cc(-c2cccc(O)c2)on1)N1CCOCC1	-85*	-26%	?
O=C(Nn1c(C2CCCCC2)nc2ccccc2c1=O)c1ccc([N+](=O)[O-])cc1Cl	?	-4%	?
O=C(COC(=O)c1cc[n+]([O-])cc1)NCc1ccccc1Cl	/	/	-8%
CC1(C)CC(=O)C(C=Nc2cccnc2)=C(O)C1	-4	-5%	7.9µM*
O=C1/C(=C\c2cccs2)SC(=S)N1C1CCS(=O)(=O)C1 (centres undefined)	/	/	8%
N#Cc1cccc(N=Cc2c(O)ccc3ccccc23)c1	-9	?	?
Cc1ccc2[nH]c3c(c2c1)CN(C(=O)CN1CCN(c2cccc(C)c2C)CC1)CC3	?	?	4.5µM*
N/N=C(\c1ccccc1)C12CN3CN(CN(C3)C1)C2	?	-3%	1%
O=c1oc2ccccc2cc1N1CCOCC1	-27	-10%	-14%
CCOc1ccccc1C1CC(c2ccc(Br)cc2)Nc2nc(N)nn21 (centres undefined)	-114*	?	33%
CCOc1ccc(C2C(C#N)=C(C)NC3=C2C(=O)c2ccccc23)cc1 (centres undefined)	-24	-17%	?
COc1ccc(Oc2cccc(Cl)c2CNC(=O)CCC(=O)O)cc1	/	/	6%
O=C(C1CCC1)N1CCc2cc(S(=O)(=O)NC3CCCC3)ccc21	43	10µM*	-9%
SMILES	PNC inhibitor	HPGD block	ALDH1A1 inh
COc1ccccc1CN1CC[C@@]2(CCCN(C(=O)c3c(C)noc3C)C2)C1	/	-14%	-4%
Cc1cc(C(F)(F)F)nn2cnnc12	/	/	1%
CCOc1ccc(/C=C/C(=O)c2ccc(-c3ccccc3)cc2)cc1	-16	-17%	-10%
COc1cccc([C@@H]2Oc3ccc(OC)cc3C[C@H]2OC(=O)NS(=O)(=O)c2ccc(C)cc2)c1	/	-20%	4%
CC1=CC(=O)C2=C(C)CC[C@@H]3[C@@H](OC(=O)[C@H]3C)[C@H]12	/	1%	0%[20.9 µM]
CCOC(=O)c1ccc(NC(=O)c2cn(CCC#N)nc2-c2ccc3c(c2)OCCO3)cc1	?	-21%	3%
Cc1ccc(CN(c2ccc(C(=O)NCC3CCCO3)cc2)S(C)(=O)=O)cc1 (centres undefined)	/	/	-1%
COc1ccc(CNC(=O)CN2C(=O)NC3(CCCCCC3)C2=O)cc1OC	/	/	-6%
O=C(Nc1ccccc1)N1CCN(Cc2ccc(Cl)cc2)CC1	/	/	-3%
CS(=O)(=O)Nc1cccc(-c2ccc3ncnc(NCCN4CCOCC4)c3c2)c1	/	/	22%
CC(C)OC(=O)c1c(NC(=O)CCC(=O)O)sc2c1CCCCC2	24	-4%	-7%
O=C(O)c1ccccc1NS(=O)(=O)c1ccc(Cl)c(Cl)c1	/	-2%	3%
O=Cc1ccccc1OCCOc1ccccc1C=O	47	?	20µM*
C=CCC(O)(C#Cc1ccccc1)c1ccccc1 (centres undefined)	/	-4%	4%
COC(=O)COc1ccc(S(=O)(=O)N2CCCCCC2)cc1	/	/	-2%
O=C(COc1ncnc2sccc12)Nc1ccc2c(c1)OCCO2	-112*	-8%	-5%
CC(=O)C1=C(C)NC(SCC(=O)c2ccc(-c3ccccc3)cc2)=C(C#N)C1c1cccnc1 (centres undefined)	84	-5%	-1%
CC1CCN(CCOc2cccc(Br)c2)CC1	13	-5%	-4%
O=C1CC(c2ccco2)CC(O)=C1C=NCCO (centres undefined)	9	/	4%
CC(=O)c1ccc(N(C(=O)CS(=O)CC(=O)Nc2ccc(F)cc2)C(C(=O)NC2CCCCC2)c2cccs2)cc1 (centres undefined)	31	-17%	-3%
O=C1COc2ccc(C(=O)C[n+]3cccc(O)c3)cc2N1	/	/	20µM*
COc1ccc2c(c1)OC[C@H]1c3cc4c(cc3O[C@@H]21)OCO4	/	-9%	1%
CC(=O)Nc1ccc(OCCC[n+]2ccccc2)cc1	/	/	2.5µM*
O=C1CC(c2ccccc2)CN1C(=O)c1cncc(Br)c1 (centres undefined)	/	/	5%
Cc1ccc(C)c(-n2nnnc2SCC(=O)NNC(=O)c2ccco2)c1	/	/	8.9µM*
SMILES	PNC inhibitor	HPGD block	ALDH1A1 inh
O=C(CCCc1c[nH]c2ccccc12)NCc1cccs1	/	/	-7%
CC(=O)Oc1ccc(-c2cccc(C(=O)NCCCO)c2)cc1	37	-32%	1%
Cc1csc(NC(=O)C(CC(C)C)NS(=O)(=O)c2ccc3c(c2)oc(=O)n3C)n1 (centres undefined)	-82*	-14%	1%
CCN(CC)S(=O)(=O)c1ccc(N2CCOCC2)c(NC(=O)Cc2ccc(Cl)cc2)c1	18	/	25µM*
CCCOc1ccc(C(=O)N2CCCc3ccccc32)cc1	?	16µM*	6.3µM*
CCOC(=O)CNC(=O)CSc1nc2cccnc2n1Cc1ccccc1	-80*	-10%	?
CC/C(=N\NC(=O)c1ccc(CN(C)S(=O)(=O)c2ccc(C)cc2)cc1)c1ccc(OC(F)F)cc1	54	-7%	13µM*
c1ccc(-c2ccccc2OCCCCN2CCCCC2)cc1	2	6%	?
S=c1[nH]nc(-c2cc(-c3ccccc3)n[nH]2)n1/N=C/c1ccc(Cl)c(Cl)c1	/	/	18%
CCCCCC(=O)Nc1ccc(N2CCN(CC)CC2)c(Cl)c1	-21	5%	1%
NCCOC[C@H](N)C(=O)O	/	1%	12%[13.5 µM]
Cc1ccc(NC(=O)CCn2c(=S)oc3ccccc32)cc1	/	/	-2%
Cc1cc2n(n1)SC(Nc1ccccc1)N2 (centres undefined)	58	-15%	25µM*
CCS(=O)(=O)c1nc(S(=O)(=O)c2ccc(Cl)cc2)c(NCCOC)s1	/	/	4.5µM*
Cn1c(N)c(C(=O)COC(=O)CSc2cccc3cccc(Cl)c23)c(=O)n(C)c1=O	/	/	-4%
CCCCCC1=C2CNC(C)(C(=O)OC)C=C2C(C)C1=O (centres undefined)	/	-7%	-8%
NC[C@@H]1O[C@H](O[C@@H]2[C@H](O[C@@H]3O[C@H](CO)[C@@H](O)[C@@H]3O)[C@@H](O)[C@@H](N)C[C@H]2N)[C@@H](N)[C@H](O)[C@@H]1O	/	-7%	-2%[20.9 µM]
